Measured values from the supplement of paper PMC3334620.
The full ranking holds about 33,000 sequences; the median of “E-score (-0.5 to 0.5)” is about -0.035, and the highest 2% start at about 0.34. Shown is part of a subset that was picked to be rich in the highest values.

Each sequence was assayed against T1, Mot3 (UniProt P54785) (assay: PBM E-score (8-mer binding enrichment) (E-score (-0.5 to 0.5)); higher = stronger / more preferred TF binding). Settings: protein concentration: 200 nM; construct: GST-full length.
T1 sequence: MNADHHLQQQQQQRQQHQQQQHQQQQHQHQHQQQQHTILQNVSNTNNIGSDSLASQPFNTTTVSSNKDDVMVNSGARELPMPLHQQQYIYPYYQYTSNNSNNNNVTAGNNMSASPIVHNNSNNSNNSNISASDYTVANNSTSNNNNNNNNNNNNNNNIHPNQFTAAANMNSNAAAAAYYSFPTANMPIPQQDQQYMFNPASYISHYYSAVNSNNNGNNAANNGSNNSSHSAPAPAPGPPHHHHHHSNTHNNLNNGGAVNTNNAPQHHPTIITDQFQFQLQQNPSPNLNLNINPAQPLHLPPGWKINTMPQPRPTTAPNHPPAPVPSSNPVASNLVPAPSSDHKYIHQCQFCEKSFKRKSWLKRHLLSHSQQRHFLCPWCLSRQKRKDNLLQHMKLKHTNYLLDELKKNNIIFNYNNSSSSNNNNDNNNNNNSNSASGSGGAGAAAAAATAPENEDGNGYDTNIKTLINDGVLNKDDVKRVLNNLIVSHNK
Method in brief: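 Using PURExpress in vitro transcription/translation, GST-tagged yeast transcription factors were made in full-length or DNA-binding-domain form. These were applied at about 100-200 nM to double-stranded universal all-10-mer Agilent arrays, and bound protein was detected with fluorescent anti-GST. Scans were normalised with masliner before the Universal PBM Analysis Suite assigned E-scores to ungapped eight-base words pooled with their reverse complements.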
With AGAAGAGA the “PBM E-score” value was -0.102. In the case of AAGAACTG, the “PBM E-score” value was -0.196. In the case of GAAGGAAC, the “PBM E-score” value was 0.468. For CTTTTACC, the “PBM E-score” value was 0.141. For AATACACC, the “PBM E-score” value was 0.271. GCATGACA was tested, and the “PBM E-score” value was 0.116. In the case of GGTAGGAC, the “PBM E-score” value was -0.172. AGGTACTC was tested, and the “PBM E-score” value was 0.333. In the case of AATAGGAT, the “PBM E-score” value was -0.00596. CGACTTGC was tested, and the “PBM E-score” value was -0.263. With AGCGCTTG the “PBM E-score” value was -0.185. In the case of ATCGGCAT, the “PBM E-score” value was -0.0895. For TGTTATAA, the “PBM E-score” value was 0.35. In the case of ATGGTTGA, the “PBM E-score” value was -0.153. In the case of TACATGAA, the “PBM E-score” value was 0.375. AACACGTT was tested, and the “PBM E-score” value was 0.365. CCAAGTCG was tested, and the “PBM E-score” value was -0.155. AAAGATGG was tested, and the “PBM E-score” value was -0.0558. In the case of GATGTTTA, the “PBM E-score” value was 0.125. GTCTGCAA was tested, and the “PBM E-score” value was -0.0815. With CTAGACTA the “PBM E-score” value was -0.24. CAGATCGA was tested, and the “PBM E-score” value was -0.213. GTCGCACA was tested, and the “PBM E-score” value was -0.125. AAATGCAC was tested, and the “PBM E-score” value was 0.0764. AAGGCAAA was tested, and the “PBM E-score” value was 0.479. For AGGTAACC, the “PBM E-score” value was 0.321. In the case of CAGCCTGC, the “PBM E-score” value was -0.106. GAATTATA was tested, and the “PBM E-score” value was 0.0628. CCCCTTGC was tested, and the “PBM E-score” value was -0.152. CCAGGCGA was tested, and the “PBM E-score” value was -0.155. With ATACCCGG the “PBM E-score” value was 0.0542. With AGCAGGAA the “PBM E-score” value was 0.395. AGGTACCA was tested, and the “PBM E-score” value was 0.361. For CGACATGC, the “PBM E-score” value was 0.279. In the case of ACACGGTC, the “PBM E-score” value was 0.349. For ATGAACTC, the “PBM E-score” value was -0.14. With ATTTCCTG the “PBM E-score” value was 0.41. For CAGCCCGG, the “PBM E-score” value was -0.239. For AGATACCT, the “PBM E-score” value was -0.096. In the case of CTAAGGCC, the “PBM E-score” value was -0.0134. With ATGCCTTG the “PBM E-score” value was 0.267. With AGTCAGTG the “PBM E-score” value was -0.157. For CCGGTCAG, the “PBM E-score” value was -0.335. For CTAGGCAA, the “PBM E-score” value was 0.474. With GGGGGCAC the “PBM E-score” value was -0.156. In the case of AAAGGCCT, the “PBM E-score” value was -0.0542. For CGTGTTTC, the “PBM E-score” value was 0.106. With AAAAGGCA the “PBM E-score” value was 0.478. For TTCGCAAA, the “PBM E-score” value was 0.0552. For ACGTAATA, the “PBM E-score” value was 0.35. For ACCGTGTG, the “PBM E-score” value was 0.175. In the case of ATATACAC, the “PBM E-score” value was 0.358. In the case of AGGAACCA, the “PBM E-score” value was 0.419. In the case of AATAACAC, the “PBM E-score” value was 0.31. For CAAGGTAA, the “PBM E-score” value was 0.258. AAAGTCGG was tested, and the “PBM E-score” value was -0.0308. For CAAATCAG, the “PBM E-score” value was -0.048. CTAAAGGA was tested, and the “PBM E-score” value was 0.148. For ATGCCTCA, the “PBM E-score” value was 0.111. CATGTAGG was tested, and the “PBM E-score” value was 0.374. AGTATCCA was tested, and the “PBM E-score” value was -0.198. With ACAAGGCC the “PBM E-score” value was 0.0968. For GGATTTAC, the “PBM E-score” value was 0.174. For CGAGCCAG, the “PBM E-score” value was -0.0469. With CTCTAGCA the “PBM E-score” value was -0.0349. In the case of AAGGAAAG, the “PBM E-score” value was 0.441. In the case of ACGGCAAG, the “PBM E-score” value was -0.116. In the case of CCTGCCTA, the “PBM E-score” value was 0.244. GATTTCGC was tested, and the “PBM E-score” value was 0.167. AACACAGC was tested, and the “PBM E-score” value was 0.268. GACATACA was tested, and the “PBM E-score” value was 0.218. In the case of GGAGACCC, the “PBM E-score” value was -0.0421. For GAAGGCGC, the “PBM E-score” value was 0.362. CGTACCTC was tested, and the “PBM E-score” value was -0.144. TGCGTAAA was tested, and the “PBM E-score” value was 0.342. With AGGTAAAC the “PBM E-score” value was 0.302. With AATGTTGA the “PBM E-score” value was 0.162. With AACATGGA the “PBM E-score” value was 0.312. CCCTTAAA was tested, and the “PBM E-score” value was -0.00813. TTAACGAA was tested, and the “PBM E-score” value was 0.128. In the case of GGACCGCC, the “PBM E-score” value was -0.212. For AGTTATAA, the “PBM E-score” value was 0.163. In the case of AAGGAACC, the “PBM E-score” value was 0.462. ACGTTCCT was tested, and the “PBM E-score” value was 0.447. ATTACAAT was tested, and the “PBM E-score” value was 0.299. AAGGCAGA was tested, and the “PBM E-score” value was 0.0903. In the case of ACGCAAGG, the “PBM E-score” value was 0.153. With GAGGTACC the “PBM E-score” value was -0.0594. For ATTAGAAC, the “PBM E-score” value was 0.0827. With TGGGTACA the “PBM E-score” value was 0.0297. With ACAGGTAT the “PBM E-score” value was 0.194. For CAAAGGTA, the “PBM E-score” value was 0.212. In the case of GGCCGAGA, the “PBM E-score” value was -0.209. ACTACACG was tested, and the “PBM E-score” value was 0.386. For CCCCGGGG, the “PBM E-score” value was -0.37. With AAGTTTTG the “PBM E-score” value was 0.167. ACGCACTG was tested, and the “PBM E-score” value was 0.00111. TAGCTAGA was tested, and the “PBM E-score” value was -0.0751. With GTGAAGTA the “PBM E-score” value was 0.0411. With TCGTGTAA the “PBM E-score” value was 0.411. For GAGGGACC, the “PBM E-score” value was -0.298. In the case of CCTGCAGA, the “PBM E-score” value was 0.303. In the case of CTGAGCCC, the “PBM E-score” value was -0.191. AATAGGTA was tested, and the “PBM E-score” value was 0.38. In the case of TATAGTCA, the “PBM E-score” value was 0.188. With CGAATTCG the “PBM E-score” value was -0.137. CGGCATCA was tested, and the “PBM E-score” value was -0.0726. CAATGTAC was tested, and the “PBM E-score” value was 0.184. In the case of AGGTACCT, the “PBM E-score” value was 0.434. With GCGTCCCC the “PBM E-score” value was -0.362.
